Experimental data as given in the antibiotic and cytotoxicity screens of Wong et al. (2023).
Out of some 39,000 compounds screened, about 3,300 (8.5%) were called active. This excerpt belongs to a sample that is enriched for actives.

What follows are compounds tested on HepG2 (assay: cytotoxicity call (relative viability < 0.9)). Details: 10 µM.
In the case of `C[C@H]1CCCCO[C@H](CN(C)C(=O)Nc2ccc(F)cc2)[C@@H](C)CN([C@@H](C)CO)C(=O)c2cc(NC(=O)C3CCCCC3)ccc2O1`, the cytotoxicity call is reported as “inactive”.
For `COc1ccc(S(=O)(=O)N(C)C[C@H]2OCCCC[C@H](C)Oc3ccc(NC(=O)C4CCCCC4)cc3C(=O)N([C@H](C)CO)C[C@@H]2C)cc1`, the cytotoxicity call was “active”.
`C[C@@H]1CN([C@@H](C)CO)S(=O)(=O)c2ccc(C#C[C@@H](C)O)cc2O[C@H]1CN(C)C(=O)c1ccccc1` was tested, and the cytotoxicity call was “inactive”.
`COc1ccc(S(=O)(=O)Nc2ccc3c(c2)CC(=O)N([C@@H](C)CO)C[C@H](C)[C@H](CN(C)Cc2ccc(-c4ccccc4)cc2)O3)cc1` was tested, and the cytotoxicity call was “active”.
In the case of `O=C1C[C@H](N2C(=O)CCC2=O)[C@@H]2CO[C@@H]1O2`, the cytotoxicity call is reported as “inactive”.
`CC(C)NC(=O)Cn1ccc([N+](=O)[O-])n1` was tested, and the cytotoxicity call was “inactive”.
With `O=c1cn[nH]c(NC2CCCC2)n1` the cytotoxicity call was “inactive”.
In the case of `COC(=O)c1c2oc(c1C(=O)OC)C(=O)N[C@@H](Cc1ccccc1)Cn1cc(nn1)CNC(=O)[C@@H](Cc1ccccc1)NC(=O)N[C@@H](CO)CC2`, the cytotoxicity call is reported as “inactive”.
`CC(=O)Nc1nc(C(=O)O)cs1` was tested, and the cytotoxicity call was “inactive”.
With `C[C@@H]1CN([C@@H](C)CO)C(=O)Cc2cc(NC(=O)Nc3cccc4ccccc34)ccc2O[C@H]1CN(C)Cc1ccncc1` the cytotoxicity call was “inactive”.
`CC(C)(Sc1cc(C(C)(C)C)c(O)c(C(C)(C)C)c1)Sc1cc(C(C)(C)C)c(O)c(C(C)(C)C)c1` was tested, and the cytotoxicity call was “inactive”.
In the case of `C[C@H]1CCCCO[C@H](CN(C)S(=O)(=O)c2ccc(Cl)cc2)[C@@H](C)CN([C@@H](C)CO)C(=O)c2cc(NC(=O)Cc3ccccc3)ccc2O1`, the cytotoxicity call is reported as “active”.
In the case of `C[C@H](CO)N1C[C@H](C)[C@H](CN(C)S(C)(=O)=O)Oc2ncc(Br)cc2C1=O`, the cytotoxicity call is reported as “inactive”.
With `CC(=O)N[C@H]1[C@H]([C@H](O)[C@H](O)CO)OC(C(=O)O)=C[C@@H]1NC(=N)N` the cytotoxicity call was “inactive”.
For `Oc1ccc(Cl)c2c1CCC2`, the cytotoxicity call was “inactive”.
With `C[C@H]1CN([C@@H](C)CO)S(=O)(=O)c2ccc(C#CC3(O)CCCC3)cc2O[C@H]1CN(C)C(=O)c1ccncc1` the cytotoxicity call was “inactive”.
For `CC(C)NC(=O)Nc1ccc2c(c1)CC(=O)N([C@@H](C)CO)C[C@H](C)[C@H](CN(C)Cc1ccc(Oc3ccccc3)cc1)O2`, the cytotoxicity call was “inactive”.
In the case of `C[C@H]1CN([C@@H](C)CO)C(=O)c2cccc(NC(=O)Nc3ccc(C(F)(F)F)cc3)c2O[C@H]1CN(C)Cc1ccc(-c2ccccc2)cc1`, the cytotoxicity call is reported as “inactive”.
In the case of `C[C@@H]1CN([C@@H](C)CO)C(=O)c2cc(NC(=O)C3CCCCC3)ccc2O[C@@H](C)CCCCO[C@H]1CN(C)Cc1ccc(C(F)(F)F)cc1`, the cytotoxicity call is reported as “active”.
For `COc1ccccc1CNC(=O)C[C@@H]1C[C@@H]2c3cc(NC(=O)c4ccc5c(c4)OCO5)ccc3O[C@@H]2[C@H](CO)O1`, the cytotoxicity call was “inactive”.
For `COc1ccc(NC(=O)Nc2ccc3c(c2)C(=O)N([C@@H](C)CO)C[C@@H](C)[C@H](CN(C)Cc2ccc(C(F)(F)F)cc2)O3)cc1`, the cytotoxicity call was “inactive”.
With `CN(C)CCN(Cc1ccccc1)c1ccccn1.O=C(O)CC(O)(CC(=O)O)C(=O)O` the cytotoxicity call was “active”.
`COc1ccc(NC(=O)N(C)C[C@@H]2OCCCC[C@@H](C)Oc3ccc(NS(=O)(=O)c4ccc(OC)cc4)cc3C(=O)N([C@@H](C)CO)C[C@@H]2C)cc1` was tested, and the cytotoxicity call was “inactive”.
For `CC(C)NC(=O)N(C)C[C@@H]1Oc2ccc(NC(=O)CCC(F)(F)F)cc2C(=O)N([C@H](C)CO)C[C@@H]1C`, the cytotoxicity call was “inactive”.
With `C[C@@H]1CN([C@@H](C)CO)S(=O)(=O)c2ccc(Br)cc2O[C@H]1CN(C)Cc1ccc(-c2ccccc2)cc1` the cytotoxicity call was “inactive”.
With `C[C@@H]1CN([C@@H](C)CO)C(=O)c2cc(NC(=O)Cc3ccccc3)ccc2O[C@@H]1CN(C)Cc1ccc(C(=O)Nc2ccccc2N)cc1` the cytotoxicity call was “inactive”.
With `C[C@@H]1CN([C@@H](C)CO)S(=O)(=O)c2ccc(C#Cc3ccccc3F)cc2O[C@H]1CN(C)CC1CC1` the cytotoxicity call was “inactive”.
In the case of `C[C@@H]1CN([C@@H](C)CO)C(=O)c2cccc(NS(=O)(=O)c3ccc(F)cc3)c2O[C@@H]1CN(C)S(=O)(=O)c1cn(C)cn1`, the cytotoxicity call is reported as “inactive”.
`COc1ccc(S(=O)(=O)N(C)C[C@@H]2OCCCC[C@@H](C)Oc3ccc(NS(=O)(=O)c4cn(C)cn4)cc3C(=O)N([C@H](C)CO)C[C@H]2C)cc1` was tested, and the cytotoxicity call was “inactive”.
In the case of `C[C@H](CO)N1C[C@H](C)[C@@H](CN(C)Cc2ccc(Cl)c(Cl)c2)Oc2ccc(NS(=O)(=O)c3ccc(F)cc3)cc2C1=O`, the cytotoxicity call is reported as “inactive”.
With `C[C@H](CO)N1C[C@H](C)[C@@H](CN(C)Cc2ccc(Oc3ccccc3)cc2)Oc2ccc(NC(=O)CCC(F)(F)F)cc2CC1=O` the cytotoxicity call was “active”.
For `Cc1ccc(S(=O)(=O)N(C)C[C@H]2Oc3ccc(NC(=O)Nc4ccc(C(F)(F)F)cc4)cc3CC(=O)N([C@@H](C)CO)C[C@@H]2C)cc1`, the cytotoxicity call was “active”.
`COc1ccc(C[C@@H](N)C(=O)N[C@@H]2[C@@H](O)[C@@H](n3cnc4c(N(C)C)ncnc43)O[C@@H]2CO)cc1` was tested, and the cytotoxicity call was “active”.
`C[C@@H]1CCCCO[C@@H](CN(C)Cc2ccc(C(F)(F)F)cc2)[C@H](C)CN([C@H](C)CO)C(=O)c2cc(NC(=O)Nc3ccc(C(F)(F)F)cc3)ccc2O1` was tested, and the cytotoxicity call was “inactive”.
`COc1ccc(NC(=O)N(C)C[C@@H]2OCCCC[C@@H](C)Oc3ccc(NC(=O)CCC(F)(F)F)cc3C(=O)N([C@H](C)CO)C[C@@H]2C)cc1` was tested, and the cytotoxicity call was “inactive”.
For `Clc1nccc2ccccc12`, the cytotoxicity call was “inactive”.
`COCCOC(=O)N1C(=O)[C@@]2(c3cc(C#Cc4ccc(OC)cc4)ccc31)[C@H](c1ccccc1OCCO)N1[C@H](c3ccccc3)[C@H](c3ccccc3)OC(=O)[C@H]1[C@@H]2C(=O)NC[C@H](O)c1ccccc1` was tested, and the cytotoxicity call was “inactive”.
In the case of `Cc1ccc(S(=O)(=O)N(C)C[C@H]2OCCCC[C@@H](C)Oc3ccc(NS(=O)(=O)c4ccc(F)cc4)cc3C(=O)N([C@H](C)CO)C[C@H]2C)cc1`, the cytotoxicity call is reported as “inactive”.
`C[C@H](CO)N1C[C@H](C)[C@@H](CN(C)Cc2ccc(C(=O)O)cc2)Oc2ccc(NC(=O)c3ccncc3)cc2C1=O` was tested, and the cytotoxicity call was “inactive”.
For `C[C@@H]1CCCCO[C@@H](CN(C)S(=O)(=O)c2ccc(Cl)cc2)[C@@H](C)CN([C@H](C)CO)C(=O)c2cc(NC(=O)c3ccccc3)ccc2O1`, the cytotoxicity call was “inactive”.
For `C[C@H](CO)N1C[C@H](C)[C@@H](CN(C)C(=O)Nc2cccc3ccccc23)Oc2c(NS(=O)(=O)c3ccc(F)cc3)cccc2C1=O`, the cytotoxicity call was “inactive”.
For `CCOc1ccc([C@@H](C)N)cc1OCC`, the cytotoxicity call was “inactive”.
With `COc1ccc(S(=O)(=O)N(C)C[C@H]2OCCCC[C@@H](C)Oc3ccc(NS(=O)(=O)c4cn(C)cn4)cc3C(=O)N([C@@H](C)CO)C[C@@H]2C)cc1` the cytotoxicity call was “inactive”.
For `C[C@@H]1CCCCO[C@H](CN(C)Cc2ccc(C(=O)Nc3ccccc3N)cc2)[C@@H](C)CN([C@H](C)CO)C(=O)c2cc(NS(=O)(=O)c3ccccc3)ccc2O1`, the cytotoxicity call was “inactive”.
`Cc1ccc(S(=O)(=O)Nc2ccc3c(c2)C(=O)N([C@@H](C)CO)C[C@@H](C)[C@@H](CN(C)Cc2ccc(C(F)(F)F)cc2)OCCCC[C@@H](C)O3)cc1` was tested, and the cytotoxicity call was “active”.
In the case of `COc1cccc(C(=O)Nc2ccc3c(c2)C(=O)N(C)[C@@H]2CC[C@H](CC(=O)NCC(F)(F)F)O[C@@H]2CO3)c1`, the cytotoxicity call is reported as “active”.
In the case of `C[C@@H]1CN([C@@H](C)CO)C(=O)c2cc(NC(=O)NC3CCCCC3)ccc2O[C@H]1CN(C)Cc1ccc(Cl)c(Cl)c1`, the cytotoxicity call is reported as “inactive”.
For `C[C@@H]1CN([C@@H](C)CO)C(=O)c2cc(NC(=O)Nc3ccccc3)ccc2O[C@H]1CN(C)Cc1ccc(Cl)c(Cl)c1`, the cytotoxicity call was “active”.
In the case of `C[C@@H]1CN([C@H](C)CO)C(=O)c2cc(NC(=O)Nc3ccccc3)ccc2O[C@@H]1CN(C)Cc1ccc(Cl)c(Cl)c1`, the cytotoxicity call is reported as “inactive”.
In the case of `CN1CCN(S(=O)(=O)c2ccc(CN)cc2)CC1`, the cytotoxicity call is reported as “inactive”.
With `Cc1noc(C)c1NC(=O)N(C)C[C@@H]1Oc2cc(C#CCN(C)C)ccc2S(=O)(=O)N([C@@H](C)CO)C[C@H]1C` the cytotoxicity call was “inactive”.
`CC(C)NC(=O)N(C)C[C@H]1Oc2c(NC(=O)NC3CCCCC3)cccc2C(=O)N([C@H](C)CO)C[C@@H]1C` was tested, and the cytotoxicity call was “inactive”.
For `C[C@@H]1CCCCO[C@@H](CN(C)C(=O)C2CCCCC2)[C@@H](C)CN([C@@H](C)CO)C(=O)c2cc(NC(=O)Nc3ccc(F)cc3)ccc2O1`, the cytotoxicity call was “inactive”.
For `CN(C)Cc1cn(CC[C@@H]2CC[C@@H](NC(=O)Cc3cccnc3)[C@H](CO)O2)nn1`, the cytotoxicity call was “inactive”.
With `CCOC(=O)c1cc(C(=O)OCC)n(C)n1` the cytotoxicity call was “inactive”.
`COc1ccc(NC(=O)N(C)C[C@H]2OCCCC[C@H](C)Oc3ccc(NC(=O)CCC(F)(F)F)cc3C(=O)N([C@H](C)CO)C[C@@H]2C)cc1` was tested, and the cytotoxicity call was “inactive”.
`CC(C)c1nc2cc3sc(C(C)C)nc3cc2s1` was tested, and the cytotoxicity call was “inactive”.
For `Cc1ccc(S(=O)(=O)N(C)C[C@@H]2Oc3ncc(C#CC4(O)CCCC4)cc3C(=O)N([C@@H](C)CO)C[C@H]2C)cc1`, the cytotoxicity call was “inactive”.
In the case of `NC(=O)c1cn([C@@H]2O[C@H](CO)[C@@H](O)[C@H]2O)c2ncnc(N)c2c1=O`, the cytotoxicity call is reported as “inactive”.
`C[C@@H]1CCCCO[C@H](CN(C)Cc2ccc(C(F)(F)F)cc2)[C@@H](C)CN([C@H](C)CO)C(=O)c2cc(NC(=O)Nc3ccc(C(F)(F)F)cc3)ccc2O1` was tested, and the cytotoxicity call was “active”.
In the case of `C[C@@H]1CCCCO[C@H](CN(C)Cc2ccccc2)[C@@H](C)CN([C@@H](C)CO)C(=O)c2cc(NC(=O)c3ccncc3)ccc2O1`, the cytotoxicity call is reported as “inactive”.
For `C[C@H](CO)N1C[C@H](C)[C@H](CN(C)S(=O)(=O)c2ccc(F)cc2)Oc2c(NS(=O)(=O)c3ccc(F)cc3)cccc2C1=O`, the cytotoxicity call was “inactive”.
With `C[C@@H]1CCCCO[C@@H](CN(C)C(=O)Nc2cccc3ccccc23)[C@H](C)CN([C@H](C)CO)C(=O)c2cc(NC(=O)C3CCCCC3)ccc2O1` the cytotoxicity call was “active”.
With `Cc1noc(C)c1S(=O)(=O)Nc1ccc2c(c1)CC(=O)N([C@H](C)CO)C[C@@H](C)[C@H](CN(C)S(=O)(=O)c1ccc(F)cc1)O2` the cytotoxicity call was “inactive”.
For `C[C@@H]1CN([C@@H](C)CO)C(=O)c2cccc(NC(=O)c3cnccn3)c2O[C@@H]1CN(C)Cc1ccncc1`, the cytotoxicity call was “inactive”.
In the case of `C[C@@H]1CCCCO[C@H](CN(C)C(=O)Nc2ccc(C(F)(F)F)cc2)[C@@H](C)CN([C@H](C)CO)C(=O)c2cc(NC(=O)Nc3ccc(F)cc3)ccc2O1`, the cytotoxicity call is reported as “active”.
In the case of `C#CC1(OC(C)=O)CCC2C3CCC4=CC(=NO)CCC4C3CCC21CC` (stereo not drawn), the cytotoxicity call is reported as “active”.
In the case of `C=C1COC(=O)[C@@H]2[C@@H](CO)[C@@H](O)C[C@H]12`, the cytotoxicity call is reported as “inactive”.
`COc1ccc(CN(C)C[C@H]2OCCCC[C@@H](C)Oc3ccc(NC(=O)NC(C)C)cc3C(=O)N([C@H](C)CO)C[C@@H]2C)cc1` was tested, and the cytotoxicity call was “inactive”.
With `C[C@H]1CN([C@@H](C)CO)C(=O)c2cccc(NC(=O)c3ccc(-c4nccs4)cc3)c2O[C@H]1CN(C)S(C)(=O)=O` the cytotoxicity call was “inactive”.
`C[C@H](CO)N1C[C@H](C)[C@H](CN(C)C(=O)Nc2cccc3ccccc23)Oc2ncc(-c3ccc(F)cc3)cc2C1=O` was tested, and the cytotoxicity call was “inactive”.
In the case of `COc1ccccc1CNC(=O)C[C@H]1C[C@@H]2c3cc(NS(=O)(=O)c4ccc(F)cc4)ccc3O[C@@H]2[C@@H](CO)O1`, the cytotoxicity call is reported as “inactive”.
For `C[C@@H]1CN([C@H](C)CO)C(=O)c2cc(NC(=O)c3ccccc3)ccc2O[C@@H](C)CCCCO[C@H]1CN(C)C(=O)CCC(F)(F)F`, the cytotoxicity call was “inactive”.
